In PubChem BioAssay AID1159580 (chemical genetic matrix, 2015):
Hit rate of the full screen: of about 5,500 compounds, about 2,000 (36%) were called active. About 18% were inconclusive and are not listed. No stated cut-off is given here; in the data, active means normalized growth mostly below about 0.91 (no sharp cut-off); inconclusive means no clear call, values can overlap the other calls; inactive means mostly above about 0.92. Some of the results follow.

Experiment: chemical genetic growth profiling, strain panel (AID 1159580);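 further: tested at 20 µM; growth read once vehicle control cultures reached saturation at 30 °C; 1 = growth at the plate median or of vehicle wells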
Conditions: growth OD
[1] = S. cerevisiae deletion strains, locus YGR078C, strain PAC10, stronger effect = lower value
[2] = S. cerevisiae deletion strains, locus YMR263W, strain SAP30, stronger effect = lower value
[3] = S. cerevisiae deletion strains, locus YNL153C, strain GIM3, stronger effect = lower value
[4] = S. cerevisiae deletion strains, locus YNL322C, strain KRE1, stronger effect = lower value
[5] = S. cerevisiae deletion strains, locus YPL055C, strain LGE1, stronger effect = lower value
[6] = S. cerevisiae deletion strains, locus YPL241C, strain CIN2, stronger effect = lower value

Measured: normalized growth

CC1=C(C(=O)O)N2C(=O)[C@@H](NC(=O)C(N)C3=CCC=CC3)[C@H]2SC1 (stereo partly drawn)
inactive: S. cerevisiae deletion strains, locus YAL040C, strain CLN3, stronger effect = lower value 1.02 | S. cerevisiae deletion strains, locus YDR363W, strain ESC2, stronger effect = lower value 1.03 | S. cerevisiae deletion strains, locus YER002W, strain NOP16, stronger effect = lower value 1.02 | [1] 1.01 | [2] 1.03 | [3] 1.01 | S. cerevisiae deletion strains, locus YNL175C, strain NOP13, stronger effect = lower value 1.02 | S. cerevisiae deletion strains, locus YNL197C, strain WHI3, stronger effect = lower value 1.03 | S. cerevisiae deletion strains, locus YNL224C, strain SQS1, stronger effect = lower value 1.01 | [4] 1.03 | S. cerevisiae deletion strains, locus YOR083W, strain WHI5 (second series), stronger effect = lower value 1.04 | [5] 1.02 | [6] 1.01

CN=C1CN(O)C(c2ccccc2)=c2cc(Cl)ccc2=N1
inactive: S. cerevisiae deletion strains, locus YAL013W, strain DEP1, stronger effect = lower value 0.989 | S. cerevisiae deletion strains, locus YBR021W, strain FUR4, stronger effect = lower value 1.06 | S. cerevisiae deletion strains, locus YBR229C, strain ROT2, stronger effect = lower value 0.969 | S. cerevisiae deletion strains, locus YCL029C, strain bik1, stronger effect = lower value 0.981 | S. cerevisiae deletion strains, locus YDL035C, strain GPR1, stronger effect = lower value 1.01 | S. cerevisiae deletion strains, locus YDL074C, strain BRE1, stronger effect = lower value 0.965 | S. cerevisiae deletion strains, locus YDL101C, strain DUN1, stronger effect = lower value 0.974 | S. cerevisiae deletion strains, locus YDL134C, strain PPH21, stronger effect = lower value 0.983 | S. cerevisiae deletion strains, locus YDL185W, strain tfp1, stronger effect = lower value 0.946 | S. cerevisiae deletion strains, locus YDL192W, strain arf1, stronger effect = lower value 0.983 | S. cerevisiae deletion strains, locus YDR101C, strain arx1, stronger effect = lower value 1.01 | S. cerevisiae deletion strains, locus YDR150W, strain NUM1, stronger effect = lower value 0.971 | S. cerevisiae deletion strains, locus YDR162C, strain NBP2, stronger effect = lower value 0.94 | S. cerevisiae deletion strains, locus YDR318W, strain mcm21, stronger effect = lower value 1.01 | S. cerevisiae deletion strains, locus YDR388W, stronger effect = lower value 0.983 | S. cerevisiae deletion strains, locus YDR502C, strain sam2, stronger effect = lower value 0.971 | S. cerevisiae deletion strains, locus YEL061C, strain CIN8, stronger effect = lower value 0.985 | S. cerevisiae deletion strains, locus YER110C, stronger effect = lower value 0.985 | S. cerevisiae deletion strains, locus YER155C, strain BEM2, stronger effect = lower value 0.997 | S. cerevisiae deletion strains, locus YER167W, strain BCK2, stronger effect = lower value 1 | S. cerevisiae deletion strains, locus YGL078C, strain dbp3, stronger effect = lower value 0.975 | S. cerevisiae deletion strains, locus YGL086W, strain mad1, stronger effect = lower value 1 | S. cerevisiae deletion strains, locus YGL248W, strain PDE1, stronger effect = lower value 0.978 | [1] 0.978 | S. cerevisiae deletion strains, locus YGR135W, strain pre9, stronger effect = lower value 0.955 | S. cerevisiae deletion strains, locus YGR229C, strain SMI1, stronger effect = lower value 0.993 | S. cerevisiae deletion strains, locus YGR252W, strain gcn5, stronger effect = lower value 1.06 | S. cerevisiae deletion strains, locus YHR030C, strain SLT2, stronger effect = lower value 1 | S. cerevisiae deletion strains, locus YHR079C, strain IRE1 (second series), stronger effect = lower value 0.991 | S. cerevisiae deletion strains, locus YHR094C, strain hxt1, stronger effect = lower value 0.987 | S. cerevisiae deletion strains, locus YHR129C, strain ARP1, stronger effect = lower value 0.992 | S. cerevisiae deletion strains, locus YHR200W, strain rpn10, stronger effect = lower value 0.983 | S. cerevisiae deletion strains, locus YIL066C, strain RNR3, stronger effect = lower value 0.97 | S. cerevisiae deletion strains, locus YIL073C, strain SPO22, stronger effect = lower value 1.02 | S. cerevisiae deletion strains, locus YIL125W, strain kgd1, stronger effect = lower value 0.978 | S. cerevisiae deletion strains, locus YIR030C, strain dcg1, stronger effect = lower value 0.985 | S. cerevisiae deletion strains, locus YJL095W, strain BCK1, stronger effect = lower value 0.981 | S. cerevisiae deletion strains, locus YJL134W, strain LCB3, stronger effect = lower value 0.997 | S. cerevisiae deletion strains, locus YJL168C, strain set2, stronger effect = lower value 0.984 | S. cerevisiae deletion strains, locus YJL187C, strain SWE1 (second series), stronger effect = lower value 0.959 | S. cerevisiae deletion strains, locus YJR043C, strain POL32, stronger effect = lower value 1.03 | S. cerevisiae deletion strains, locus YJR075W, strain HOC1, stronger effect = lower value 0.988 | S. cerevisiae deletion strains, locus YKL009W, strain mrt4, stronger effect = lower value 0.982 | S. cerevisiae deletion strains, locus YKL068W, stronger effect = lower value 0.988 | S. cerevisiae deletion strains, locus YKL085W, strain MDH1 (second series), stronger effect = lower value 0.978 | S. cerevisiae deletion strains, locus YKL085W, strain MDH1, stronger effect = lower value 0.978 | S. cerevisiae deletion strains, locus YKL190W, strain CNB1, stronger effect = lower value 0.979 | S. cerevisiae deletion strains, locus YKR001C, strain vps1, stronger effect = lower value 0.998 | S. cerevisiae deletion strains, locus YLR039C, strain RIC1, stronger effect = lower value 0.973 | S. cerevisiae deletion strains, locus YLR058C, strain SHM2, stronger effect = lower value 0.983 | S. cerevisiae deletion strains, locus YLR102C, strain apc9, stronger effect = lower value 0.976 | S. cerevisiae deletion strains, locus YLR262C, strain YPT6, stronger effect = lower value 0.969 | S. cerevisiae deletion strains, locus YLR268W, strain sec22, stronger effect = lower value 0.991 | S. cerevisiae deletion strains, locus YLR330W, strain CHS5, stronger effect = lower value 0.998 | S. cerevisiae deletion strains, locus YLR342W, strain FKS1 (second series), stronger effect = lower value 1.06 | S. cerevisiae deletion strains, locus YLR371W, strain rom2, stronger effect = lower value 0.969 | S. cerevisiae deletion strains, locus YLR418C, strain cdc73, stronger effect = lower value 0.951 | S. cerevisiae deletion strains, locus YML016C, strain PPZ1, stronger effect = lower value 0.988 | S. cerevisiae deletion strains, locus YML032C, strain rad52, stronger effect = lower value 0.989 | S. cerevisiae deletion strains, locus YML124C, strain tub3, stronger effect = lower value 0.984 | S. cerevisiae deletion strains, locus YMR078C, strain ctf18, stronger effect = lower value 0.98 | [2] 0.957 | S. cerevisiae deletion strains, locus YMR307W, strain GAS1, stronger effect = lower value 1.06 | S. cerevisiae deletion strains, locus YNL067W, strain RPL9B, stronger effect = lower value 0.974 | S. cerevisiae deletion strains, locus YNL128W, strain TEP1, stronger effect = lower value 0.966 | [3] 0.962 | S. cerevisiae deletion strains, locus YNL233W, strain BNI4, stronger effect = lower value 0.98 | S. cerevisiae deletion strains, locus YNL250W, strain rad50, stronger effect = lower value 0.981 | S. cerevisiae deletion strains, locus YNL271C, strain bni1, stronger effect = lower value 0.985 | S. cerevisiae deletion strains, locus YNL298W, strain CLA4, stronger effect = lower value 0.977 | S. cerevisiae deletion strains, locus YNL307C, strain MCK1, stronger effect = lower value 0.999 | [4] 0.987 | S. cerevisiae deletion strains, locus YNR052C, strain pop2, stronger effect = lower value 0.985 | S. cerevisiae deletion strains, locus YOL006C, strain TOP1, stronger effect = lower value 0.949 | S. cerevisiae deletion strains, locus YOL012C, strain htz1 0.854 | S. cerevisiae deletion strains, locus YOL147C, strain pex11, stronger effect = lower value 0.995 | S. cerevisiae deletion strains, locus YOR061W, strain CKA2, stronger effect = lower value 0.969 | S. cerevisiae deletion strains, locus YOR069W, strain VPS5, stronger effect = lower value 1 | S. cerevisiae deletion strains, locus YOR136W, strain idh2, stronger effect = lower value 0.988 | S. cerevisiae deletion strains, locus YOR144C, strain elg1, stronger effect = lower value 0.984 | S. cerevisiae deletion strains, locus YOR184W, strain ser1, stronger effect = lower value 1.01 | S. cerevisiae deletion strains, locus YOR316C, strain cot1, stronger effect = lower value 0.975 | [5] 0.934 | [6] 0.99 | S. cerevisiae deletion strains, locus YPR119W, strain clb2, stronger effect = lower value 0.989 | S. cerevisiae deletion strains, locus YPR141C, strain kar3, stronger effect = lower value 0.962 | S. cerevisiae deletion strains, locus YPR163C, strain tif3, stronger effect = lower value 0.988 | S. cerevisiae deletion strains, locus YPR167C, strain met16, stronger effect = lower value 0.983 | S. cerevisiae deletion strains, strain wtn01, stronger effect = lower value 0.984 | S. cerevisiae strains, strain wild type, stronger effect = lower value 0.994
